Reference: patent publication US20060069055, “Delivery of polynucleotides” (published 2006)

Target: NF-kB p50/p50 homodimer (Homo sapiens, UniProt P19838 P19838:1-433)
Test: EMSA; Table 3 gives 92 for PO
Settings: protein: extract; tags: nuclear extract of LPS-stimulated THP-1 cells; chain copies: 2 stated; dsDNA, one strand shown
Description: The EMSA assay was employed to characterize oligonucleotide decoys for the NF-κB transcription factor. […] Using the above modified oligonucleotides to compete for binding for the above-mentioned NF-κB family members, it was possible to compare the binding affinity of these oligonucleotides against the high affinity radiolabeled probe and each other. This assay has also enabled the design of a decoy which selectively binds particular members of the NF-κB family. By using increasing concentrations of various oligonucleotides, it was observed that, by deleting or changing targeted residues in the binding site, it was possible to specifically decrease the binding of the decoy molecule to p50/p50 homodimers, while retaining the affinity for p65/p50 and cRel/p50 heterodimers.
The NF-κB gel shift assays (EMSA) were performed as follows. A double-stranded oligonucleotide containing a consensus NF-κB binding site (5′ […].GGC 3′) (SEQ ID NO: 26) was end-labeled with γ³²P-ATP using T4 Polynucleotide Kinase (Promega). […] The dried gels were imaged and quantitated using a Typhoon 8600 Phosphorlmager (Amersham) and ImageQuant software. […]

Chain of NF-kB p50/p50 homodimer (P19838 1-433, one chain of several): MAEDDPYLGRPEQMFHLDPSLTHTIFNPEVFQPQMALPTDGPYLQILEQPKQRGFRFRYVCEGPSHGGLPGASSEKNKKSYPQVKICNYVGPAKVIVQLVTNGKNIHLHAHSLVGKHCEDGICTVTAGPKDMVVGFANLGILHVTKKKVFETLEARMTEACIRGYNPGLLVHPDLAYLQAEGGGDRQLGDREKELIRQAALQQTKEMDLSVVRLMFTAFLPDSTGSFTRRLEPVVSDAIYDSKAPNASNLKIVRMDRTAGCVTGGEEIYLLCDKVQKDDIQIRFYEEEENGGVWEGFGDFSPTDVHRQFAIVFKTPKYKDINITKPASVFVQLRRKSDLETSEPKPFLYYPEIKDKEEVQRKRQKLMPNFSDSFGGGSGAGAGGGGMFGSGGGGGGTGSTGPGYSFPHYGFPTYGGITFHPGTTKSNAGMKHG

Sequence | IC50
AGTTGAGGACTTTCCAGGC | 96 fold molar excess
